# Efflux pump mplx: antifungal efflux pump inhibition, Nile Red retention; hit rate 0.44% among 330,000; inhibition, % at 10 µM; S. cerevisiae Candida pump triplex;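 active = plate passing quality check with inhibition over a set limit, or well fluorescence over plate mean plus 4 SD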;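 note: Nile Red retained in pooled yeast measured as flow cytometry median fluorescence; 0% = buffer negative control and 100% = Enniatin B positive control; higher means more Nile Red kept so more efflux inhibition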
# PHOSPHO1 block: blocks human PHOSPHO1 phosphatase activity; inhibition, % at 13.3 µM; AID 1565; hit rate 1.1% among 290,000; Q8TCT1; recombinant PHOSPHO1, absorbance phosphatase assay; in the data active = inhibition above about 60%
# H9c2 protect: myocardial damage modulation in H9c2 cells; H9c2 cardiomyocytes, H2O2 injury protection, ATPLite, 2 h; protection from H2O2 cell death, % at 20 µM; hit rate 0.63% among 360,000;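 active = compounds giving at least 50% protection of heart cells from peroxide-induced death in the single-dose screen, raw or plate-pattern-corrected value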;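 note: 0% = DMSO wells with peroxide and 100% = DMSO wells without peroxide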
# Calb FLC: C. albicans growth modulation with fluconazole. C. albicans CaCi-2 (fluconazole-resistant clinical isolate) + fluconazole, Alamar Blue growth, 48 h. growth inhibition, % (no concentration beside the values). hit rate 0.57% among 300,000. AID 1979;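 active = growth inhibition above about 58% in most replicates, limit read from the data, passing the limit was not always enough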;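 note: all wells also contain fluconazole at 8 µg/ml as a sub-toxic cotreatment; 0% = median of DMSO wells and 100% = median of geldanamycin control wells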
# Cl transport mod: modulates chloride dependent transport by human KCC2 | Q9H2X9 | KCC2 cells, thallium flux FluoZin-2 fluorescence | hit rate 2.2% among 190,000 | B-score of Tl+ flux slope (higher = more flux/activation; lower = inhibition) at 10 µM;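 active = thallium flux slope and its plate-corrected score both differing from the plate sample mean at a set confidence after two filtering rounds, in either direction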;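 note: slope of fluorescence scaled to starting intensity during 10 to 20 s after thallium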
# Target sequence (Q9H2X9 whole entry, looked up): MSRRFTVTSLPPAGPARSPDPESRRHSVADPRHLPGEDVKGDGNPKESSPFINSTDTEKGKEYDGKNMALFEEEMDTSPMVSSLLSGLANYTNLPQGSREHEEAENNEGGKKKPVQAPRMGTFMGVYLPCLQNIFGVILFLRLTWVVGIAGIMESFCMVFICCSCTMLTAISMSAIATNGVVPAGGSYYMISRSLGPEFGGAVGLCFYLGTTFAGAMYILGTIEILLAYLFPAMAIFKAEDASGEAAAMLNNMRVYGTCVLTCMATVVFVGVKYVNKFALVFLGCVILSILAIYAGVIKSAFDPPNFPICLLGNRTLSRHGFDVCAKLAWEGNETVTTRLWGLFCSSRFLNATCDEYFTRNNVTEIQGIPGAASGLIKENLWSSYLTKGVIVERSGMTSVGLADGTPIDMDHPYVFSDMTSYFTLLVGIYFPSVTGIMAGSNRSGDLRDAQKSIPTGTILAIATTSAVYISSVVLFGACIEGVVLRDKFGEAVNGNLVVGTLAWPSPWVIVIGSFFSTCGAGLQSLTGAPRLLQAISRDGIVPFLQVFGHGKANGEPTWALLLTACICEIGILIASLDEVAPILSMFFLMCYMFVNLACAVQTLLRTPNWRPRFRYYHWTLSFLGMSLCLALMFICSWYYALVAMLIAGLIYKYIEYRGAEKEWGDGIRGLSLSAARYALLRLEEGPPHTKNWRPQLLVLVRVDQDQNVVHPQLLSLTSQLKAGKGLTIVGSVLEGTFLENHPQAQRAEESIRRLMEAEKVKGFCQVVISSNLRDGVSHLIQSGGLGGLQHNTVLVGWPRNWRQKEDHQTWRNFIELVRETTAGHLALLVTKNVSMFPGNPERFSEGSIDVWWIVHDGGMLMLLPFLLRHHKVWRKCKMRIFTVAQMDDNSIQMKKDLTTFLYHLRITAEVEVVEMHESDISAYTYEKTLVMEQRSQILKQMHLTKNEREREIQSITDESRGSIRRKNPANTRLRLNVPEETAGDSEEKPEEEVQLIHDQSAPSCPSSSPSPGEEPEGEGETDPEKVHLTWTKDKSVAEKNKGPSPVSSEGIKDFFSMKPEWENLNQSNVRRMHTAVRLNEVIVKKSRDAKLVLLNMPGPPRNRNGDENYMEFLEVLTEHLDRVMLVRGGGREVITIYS
# Cmpd fluor yeast: flagged as fluorescent in efflux inhibitor counter-screen. fluorescence ratio to DMSO, % at 10 µM. S. cerevisiae AD/pABC3, compound fluorescence, flow cytometry. shares compounds with Efflux pump mplx. hit rate 4% among 1,700. AID 588517;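 active = fluorescence ratio to DMSO above its plate's cutoff, the plate mean ratio plus 5 SD, cut at about 210% in these data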;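 note: unstained yeast with no Nile Red so the signal is compound autofluorescence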
# CaMdr1 efflux inh: blocks the Candida albicans Mdr1 efflux pump in yeast | shares compounds with Efflux pump mplx | S. cerevisiae AD/CaMDR1, Nile Red efflux, flow cytometry | inhibition, % at 10 µM | hit rate 1% among 1,700; in the data active = inhibition above about 26%;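 note: 0% = DMSO vehicle and 100% = reference inhibitor; higher means more Nile Red retained so more efflux inhibition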
# CaCdr2 efflux inh: inhibitors of Candida albicans Cdr2 efflux pump. shares compounds with Efflux pump mplx. S. cerevisiae AD/CaCDR2, Nile Red retention, flow cytometry. Nile Red retention ratio vs DMSO, % at 10 µM. hit rate 4% among 1,700. AID 588520; in the data active = Nile Red retention ratio vs DMSO above about 190%;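 note: higher ratio means more blocking of Cdr2 efflux of the dye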
# Cdr1 pump inh: inhibitors of Candida albicans Cdr1 efflux pump. shares compounds with Efflux pump mplx. hit rate 1% among 1,700. S. cerevisiae AD/CaCDR1, Nile Red efflux, flow cytometry. inhibition, % at 10 µM;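 active = inhibition above the screen-wide mean plus twice its standard deviation, cut at about 32% in these data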
# * marks the source's active call; other numbers are inactive results; / = no result given. This is a sample that favours compounds with a hit; in the whole collection about 3.3% have one here.
SMILES,Efflux pump mplx,PHOSPHO1 block,H9c2 protect,Calb FLC,Cl transport mod,Cmpd fluor yeast,CaMdr1 efflux inh,CaCdr2 efflux inh,Cdr1 pump inh
COCCNc1ccc(N2C(=O)CCCC2=O)cc1[N+](=O)[O-],0,25,-9,4,-0.43,/,/,/,/
CC(C)c1ccc(-c2cc(C(=O)N3CCOCC3)c3cc(Br)ccc3n2)cc1,0,23,0,-4,/,/,/,/,/
O=[N+]([O-])c1ccc(Cl)c(S(=O)(=O)Nc2ccc(S(=O)(=O)N3CCOCC3)cc2)c1,0,32,6,-9,/,/,/,/,/
CC(C)N(C)CCOC(=O)c1ccccc1Br,13*,-6,-2,-8,-0.87,131,2,163,2
CCc1ccc(-c2cc(C)no2)cc1S(=O)(=O)N1CCN(c2ccccc2)CC1,0,-9,-4,6,/,/,/,/,/
C=C[C@](C)(CC[C@@]1(C)C(C)CC(OC2OC(C)C(OC3OC(COC(C)=O)C(O)C(O)C3O)C(O)C2O)[C@@]2(C)C(C)=CCCC12)OC1OC(C)C(O[C@@H]2O[C@@H](C)C(O)C(O)[C@H]2O)C(O)C1O (some centres undefined),1.4*,/,12,/,/,113,0,129,0
Nc1c(C(=O)CSc2nnc(-c3ccccc3)o2)c(=O)[nH]c(=O)n1C1CC1,0,/,0,/,/,/,/,/,/
CC(C)c1ccc(S(=O)(=O)Nc2ccc(O)c(Sc3ncn[nH]3)c2)cc1,-1,41,-9,3,/,111,0,116,0
Cc1ccc2c(c1)[C@H]1[C@H](CO2)[C@H](c2ccccc2)[C@]2(C)C(=O)Nc3cc(F)c(F)cc3C(=O)N12,0,/,-6,/,/,101,0,98,0
c1cc2c(cc1CNc1ccc(N3CCOCC3)cc1)OCO2,0,/,-2,/,/,/,/,/,/
COc1ccccc1/C=C/C1=NC(=C\C=C/c2ccccc2)/C(=O)O1,5.2*,0,4,/,-0.31,113,0,110,0
COc1ccc(NC(=O)C(=O)NNC(=O)COc2ccc(OC)cc2)cc1,0,13,2,36,/,/,/,/,/
Cc1cc(NC(=O)CCC(=O)N(Cc2cccs2)C(C(=O)NC2CCCC2)c2ccccc2)no1 (centres undefined),0,1,18,34,-0.0096,82,0,95,0
COc1cc(C(=O)NC2CCCc3c2cnn3-c2ccccc2F)cc(OC)c1OC (centres undefined),0,24,-1,29,/,/,/,/,/
O=C(C1CCC1)N1CCc2cc(S(=O)(=O)Nc3ccc4c(c3)OCCO4)ccc21,0,4,-14,-4,/,112,0,95,0
COc1cc(C(=O)NC(C)c2ccc3ccccc3c2)cc(Cl)c1O (centres undefined),0,35,2,-3,/,/,/,/,/
COc1ccc(OCCN2CCOCC2)cc1,0,/,2,-1,/,/,/,/,/
CCCSc1cc(N2CCN(C)CC2)nc(-c2ccc(OC)cc2)n1,1,-2,-17,-35,-0.26,82,0,89,0
COc1ccc2c(-c3ccc(OCCN4CCOCC4)cc3)c(-c3ccccc3OC)sc2c1,1,/,-5,/,/,105,0,94,0
Cc1cc(C)c(NC(=O)c2ccc3c(c2)C(=O)N(Cc2cccnc2)C3=O)c(C)c1,-1,23,-2,-14,/,/,/,/,/
CCc1cc(C(=O)NNC(=S)Nc2ccccc2C)cs1,0,-8,-8,54,0.87,/,/,/,/
COc1cc(/C=C2/SC(=S)N(Cc3ccccc3)C2=O)cc(Cl)c1O,1,20,-16,-7,/,/,/,/,/
CCOC(=O)c1sc2nc3c(SCC(=O)O)cc(C(=O)c4ccccc4O)cn3c(=O)c2c1C,1.5*,-114,-20,5,1.4,100,0,101,0
Oc1ccc(NC(=S)N=Nc2c(O)[nH]c3ccccc23)cc1,0,-7,7,-1,-1.7,/,/,/,/
Cc1cnc(C(=O)N2CCCC(C(=O)c3ccc(Cl)cc3C)C2)cn1 (centres undefined),0,37,-4,-7,0.26,/,/,/,/
SMILES,Efflux pump mplx,PHOSPHO1 block,H9c2 protect,Calb FLC,Cl transport mod,Cmpd fluor yeast,CaMdr1 efflux inh,CaCdr2 efflux inh,Cdr1 pump inh
Cc1ccccc1NC(=O)CCC(=O)N/N=C/c1cc([N+](=O)[O-])ccc1O,0,2,44,-12,-2.2,/,/,/,/
CC1(C)C2CCC1(CS(=O)(=O)N1CCOCC1)C(=O)C2 (centres undefined),1.4*,-20,2,13,/,103,0,112,0
O=C(c1cccc(F)c1)N1CCN(C(=O)c2cc3ncc(Br)cn3n2)CC1,14*,7,6,15,/,103,0,99,0
N#CCOC(=O)/C=C/c1ccc2c(c1)OCO2,0,28,-8,9,0.96,/,/,/,/
Cc1cccc(NC(=O)CC(=O)Nc2cccc(C)c2)c1,0,31,5,-26,/,/,/,/,/
CC(=O)Nc1ccc(S(=O)(=O)Nc2nc(C)nc3sc(C)c(C)c23)cc1,0,/,18,/,/,/,/,/,/
COc1ccc(S(=O)(=O)Nc2ccc(O)c(Sc3ncn[nH]3)c2)cc1,0,-3,3,11,0.28,81,0,95,0
O=C(CSc1ccccc1F)Nc1ccc(N2CCOCC2)cc1,0.8*,/,2,/,/,117,1,112,0
O=C1NCC(O)=C1C=Nc1ccccc1O,0,27,-12,-22,1.4,/,/,/,/
COc1ccccc1NC(=O)COc1coc(CN2CCN(c3ccccc3)CC2)cc1=O,0,/,-4,14,/,/,/,/,/
CC(C)NC(=O)N(C)C[C@H]1Oc2c(NC(=O)Nc3ccc4c(c3)OCO4)cccc2C(=O)N([C@H](C)CO)C[C@@H]1C,0,/,1,/,/,99,0,101,0
COc1ccc2c(c1)CC/C(=C/c1ccco1)C2=O,20*,6,-25,0,-0.012,103,0,97,0
C=CC(C)(O)CCCC(C)CCCC(C)CCCC(C)C (centres undefined),0,/,0,/,/,/,/,/,/
O=[N+]([O-])c1ccc(N2N=C(c3ccco3)CC2c2ccccc2)cc1 (centres undefined),0.5*,27,-4,-5,0.14,99,0,95,0
CC1CCCC(NC(=O)CCN2C(=O)COc3ccccc32)C1C (centres undefined),/,/,5,/,/,/,/,/,/
Cc1ccc(CNS(=O)(=O)c2ccc3c(c2)CCN3C(=O)C2CCC2)cc1,0,17,-5,-29,/,102,0,99,0
